Bioassay records: PubChem, The Scripps Research Institute Molecular Screening Center
Rows were chosen to be rich in hits. Some 5.7% of all compounds tested hit in one or more screens of this group.
ssDAF12 agonist: activators of S. stercoralis DAF-12 nuclear receptor; HEK293 ssDAF-12/GRIP1 lit1-tk-luc reporter, luminescence; % of 3 µM dafachronic acid response; activation, % at 6.8 µM; actives 1% (n = 370,000);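 active means activation above the mean over all tested compounds plus 3 SD, cut at about 0.9% in these data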;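 further: 0% = DMSO-only wells and 100% = 3 µM delta7-dafachronic acid wells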
hcDAF12 agonist: activates DAF-12 receptor from parasite H. contortus; HEK293 hcDAF-12 lit1-tk-luc reporter, luminescence; 0% DMSO, 100% Δ7-dafachronic acid; activation, % at 6.8 µM; actives 1.4% (n = 370,000);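 active means activation above the mean of all tested compounds plus 3 SD, cut at about 5.5% in these data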;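 further: 100% = response to 3 µM Δ7-dafachronic acid high control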
DAX1 inh-1: DAX1 (NR0B1) inhibition, primary screen; HEK293T StAR-luciferase reporter, SF-1/DAX-1 repression relief; inhibition, % at 6.8 µM; actives 1.1% (n = 370,000);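 active means inhibition above the mean over all tested compounds plus 3 SD, cut at about 3.6% in these data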;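 further: 0% = DAX-1 cells with DMSO and 100% = cells lacking DAX-1 with DMSO; higher inhibition means more luminescence from relief of DAX-1 repression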
DAX1 inh-2: inhibitors of human orphan nuclear receptor DAX1 (NR0B1). actives 0.99% (n = 340,000). P51843. AID 504766. inhibition, % at 6.75 µM. HEK293 Gal4-DAX1 luciferase reporter, luminescence;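 active means inhibition above the mean over all tested compounds plus 3 SD, cut at about 4.2% in these data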;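 further: 0% = DAX1-transfected cells with DMSO and 100% = empty-vector control cells with DMSO; inhibition shows as a rise in luminescence from relieved DAX1 repression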
Target sequence (P51843 207-470 limits assumed): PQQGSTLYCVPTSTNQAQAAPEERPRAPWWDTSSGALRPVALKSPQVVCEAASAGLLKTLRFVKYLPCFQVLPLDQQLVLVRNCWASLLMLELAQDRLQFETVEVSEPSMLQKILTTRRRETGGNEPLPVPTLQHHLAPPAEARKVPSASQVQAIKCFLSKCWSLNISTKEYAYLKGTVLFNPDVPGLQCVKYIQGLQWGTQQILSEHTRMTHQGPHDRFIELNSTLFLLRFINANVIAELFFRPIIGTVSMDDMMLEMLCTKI
AHR activator: human AHR activation | AHR-responsive luciferase reporter cells, luminescence | actives 2.5% (n = 320,000) | AID 2796 | activation, % at 5 µM; in the data active means activation above about 47%;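 further: 0% = vehicle wells and 100% = reference agonist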
hgDAF-12 ag: activates the H. glycines DAF-12 receptor ligand-binding domain; actives 1.8% (n = 370,000); activation, % at 6.8 µM; HEK293 GAL4-hgDAF12 UAS-luciferase reporter, agonist luminescence; normalized to butyrate control;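 active means activation above a cutoff set at the mean of all screened compounds plus 3 SD, cut at about 10% in these data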;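 further: 0% = DMSO wells and 100% = sodium butyrate wells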
AHR act confirm: confirmation of human aryl hydrocarbon receptor activators | shares compounds with AHR activator | actives 87% (n = 2,300) | AID 2845 | human cells, AHR-responsive luciferase reporter, luminescence | activation, % at 9 µM; in the data active means activation above about 49%;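 further: HepG2 hepatoma cells carrying a DRE-driven firefly luciferase reporter; 0% = vehicle wells and 100% = reference agonist wells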
PXR counter: PXR activation, counter-screen for AHR activators. AID 434939. cell-based PXR reporter, luciferase luminescence. actives 88% (n = 2,300). activation, % at 11.6 µM. shares compounds with AHR activator; in the data active means activation above about 11%;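 further: human hepatoma DPX-2 cells expressing full-length human PXR; 0% = DMSO and 100% = reference agonist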
Target sequence (O75469 whole entry, looked up): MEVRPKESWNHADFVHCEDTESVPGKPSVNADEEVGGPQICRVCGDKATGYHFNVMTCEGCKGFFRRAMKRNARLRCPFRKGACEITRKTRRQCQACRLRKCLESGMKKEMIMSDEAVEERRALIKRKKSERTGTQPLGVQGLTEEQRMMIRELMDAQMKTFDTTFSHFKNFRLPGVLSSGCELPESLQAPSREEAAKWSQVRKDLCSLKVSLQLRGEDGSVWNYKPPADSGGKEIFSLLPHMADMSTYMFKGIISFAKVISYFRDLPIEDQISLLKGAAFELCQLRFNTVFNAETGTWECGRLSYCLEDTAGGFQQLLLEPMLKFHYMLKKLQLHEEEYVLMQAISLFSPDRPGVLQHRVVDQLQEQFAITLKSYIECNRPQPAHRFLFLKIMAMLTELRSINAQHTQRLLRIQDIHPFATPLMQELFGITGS
* hit, by the source's call; x = no result shown.

SMILES	ssDAF12 agonist	hcDAF12 agonist	DAX1 inh-1	DAX1 inh-2	AHR activator	hgDAF-12 ag	AHR act confirm	PXR counter
O=S1(=O)N[C@@H](Cc2ccccc2)COc2cc(NCCCN3CCOCC3)ccc21	-1.0	-1.3	-1.7	x	x	-4.2	x	x
O=C(Nc1ccccc1-c1nc2ccccc2s1)c1ccco1	-0.2	2.4	0.2	-1.4	37.5	2.0	x	x
COc1cc(-c2csc(C)n2)ccc1O	-1.0	0.1	0.1	4.3*	2.0	0.9	x	x
O=C(C[n+]1cc2ccccc2c2ccccc21)c1ccccc1	0.6	5.2	-0.6	1.9	87.1*	5.6	93.3*	55.3*
CCCc1ccc2oc(C(=O)NCCCN3CCOCC3)c(C)c2c1	-0.2	-0.6	3.6	0.8	32.1	5.6	x	x
Cc1ccc(/C=N/NC(=O)CSc2nc3ccccc3n2C)s1	-1.0	1.0	-0.6	-0.8	108.2*	-0.6	91.9*	52.3*
CCN(/N=C/C=C/c1ccccc1)c1cc(=O)n(C)c(=O)[nH]1	-1.6	-0.3	-0.2	0.0	132.1*	-0.9	33.3	8.2
CC1CC(O)(CC(O)(c2ccccc2)c2ccccc2)C(C)CN1C (centres undefined)	-1.0	-0.2	0.5	0.9	2.0	-0.9	x	x
COC(=O)N/N=C/c1cn(Cc2ccc(F)cc2)c2ccccc12	-0.5	-0.3	-1.0	-1.1	25.7	1.0	x	x
CCc1ccc(NC(=O)CSc2nc3ccccc3nc2N2CCCCC2)cc1	-0.8	2.2	-0.2	0.6	1.5	1.4	x	x
Cc1ccsc1/C=N/N=C1\C(=O)Nc2ccccc21	-0.1	5.1	0.9	-0.1	69.8*	9.5	x	x
O=C(Nc1ccc(-n2cnnn2)cc1)C(c1ccccc1)c1ccccc1	-1.5	-0.5	-1.1	1.4	1.3	-2.5	x	x
C=CCOc1ccc(/C=C/C(=O)OCC(=O)N2CCN(C(C)=O)CC2)cc1	-1.0	-1.3	-1.5	1.3	0.8	0.7	x	x
Clc1cccc2sc(N3CCN(c4ccccc4)CC3)nc12	0.1	1.1	0.3	2.0	122.2*	6.1	112.2*	17.3*
Cc1c(Cl)cccc1N(CC(=O)O)S(C)(=O)=O	-0.7	-1.9	-0.1	-0.5	0.1	-0.2	x	x
O=C(c1ccccc1)c1ccc(Oc2ccc(C(=O)O)c(C(=O)O)c2)cc1	-1.0	-0.1	0.6	-0.3	-2.4	-1.4	x	x
COc1cc(N2CCCC2)c(OC)cc1/C=C1/NC(=S)NC1=O	-1.9	-1.0	-0.7	0.0	65.8*	-2.0	x	x
COC(=O)N/N=C/c1cn(Cc2ccccc2Cl)c2ccccc12	-1.3	-3.8	-1.0	-1.2	83.4*	-2.2	64.5*	69.6*
Cc1ccccc1-c1nc2ccccc2[nH]1	-0.7	1.4	1.8	1.6	5.9	9.0	x	x
Fc1cccc2sc(Nc3nnc(-c4ccccc4)o3)nc12	0.3	2.1	2.3	-0.9	154.8*	6.0	119.6*	22.5*
O=C(Nc1ccc(Br)c(C(F)(F)F)c1)[C@@H]1CC=C[C@@H]2CCN(CC3CC3)C(=O)[C@@H]21	-1.7	-1.7	x	x	x	-0.9	x	x
O=C1C=C(c2ccc(Br)c3ccccc23)C[C@@H](c2ccc3c(c2)OCO3)C1	-1.6	-0.2	0.5	-0.2	88.9*	-1.2	95.4*	32.4*
O=C(NC(=S)Nc1ccccc1N1CCOCC1)c1ccccc1F	-1.4	-0.3	-2.8	0.1	95.3*	1.0	73.0*	31.3*
Cc1ncc(CO)c(/C=N/Nc2ccc(C(F)(F)F)cn2)c1O	-1.6	-1.1	-2.0	-1.7	80.5*	-8.3	2.5	14.7*
O=C(NC(=S)NCc1ccccc1)c1ccc2c(c1)OCO2	-1.2	-0.2	0.3	0.1	83.6*	6.4	60.6*	18.8*
SMILES	ssDAF12 agonist	hcDAF12 agonist	DAX1 inh-1	DAX1 inh-2	AHR activator	hgDAF-12 ag	AHR act confirm	PXR counter
CN(c1ccccc1)c1nc(-n2ccnc2)nc(-n2ccnc2)n1	-1.0	0.8	-0.8	-1.1	91.5*	0.8	106.5*	29.2*
O=c1cc(-c2ccncc2)oc2ccccc12	-1.6	-2.2	1.7	-0.6	-7.2	6.3	x	x
COc1cc(/C=N/Nc2nc(Nc3ccccc3)nc(-n3nc(C)cc3C)n2)cc(OC)c1OC	-2.6	-2.3	-2.2	-3.4	79.6*	-3.0	67.8*	26.0*
Cc1[nH]c2ccccc2c1-c1csc(NC(=O)CN2CCOCC2)n1	-1.7	-0.8	0.3	0.1	70.5*	-6.7	x	x
O=S(=O)(c1cccc(-c2csc(N/N=C/c3ccco3)n2)c1)N1CCOCC1	-1.8	-2.5	-1.2	-2.5	3.1	-0.3	x	x
[O-][n+]1onc2c1CCc1nnc(-c3ccccc3)cc1-2	-1.4	-0.8	-0.4	-0.6	96.7*	0.8	80.2*	x
COc1ccc(C2CC(c3cccs3)=NN2C(=O)CSc2nc3ccccc3o2)cc1 (centres undefined)	-2.0	-5.0	-1.0	-0.9	93.3*	-0.7	49.5*	44.9*
COc1ccccc1-c1ccc(Nc2cccc(C(C)=O)c2)nn1	-1.7	1.1	0.5	0.9	-0.5	4.1	x	x
COc1cccc(C2C(=O)N(C3CCCCC3)CC(=O)N2Cc2ccc(F)cc2)c1 (centres undefined)	-2.1	-3.0	-0.2	0.6	-3.5	-2.7	x	x
Cc1ccc(C)c(C(=O)O/N=C(\N)c2ccc(Br)cc2)c1	-0.3	3.4	0.4	3.0	95.0*	6.5	117.7*	15.1*
N#Cc1c(N)nc2c(c1-c1cccs1)CCCC2	-0.8	-2.3	0.2	-0.6	18.5	-0.8	x	x
Cc1ccc(C(=O)OCC(=O)Nc2cccc(Br)c2)s1	-2.0	-1.7	0.1	-1.1	x	1.8	x	x
CN(C)c1ccnc(C(=O)O)c1	-1.3	-0.5	0.0	-0.4	-1.5	-1.6	x	x
O=C(Nc1cc(Cl)cc(Cl)c1)c1cccc(OC(F)F)c1	-1.6	-1.4	-1.7	0.0	80.6*	-0.7	94.5*	43.6*
COc1ccc(C(O)c2ncc(-c3ccccc3C)[nH]2)cc1F (centres undefined)	-1.5	-0.9	0.8	x	x	-1.6	x	x
Cc1ccc(-c2csc(NC(=O)c3c(C)noc3C)n2)cc1C	-1.0	-1.3	1.1	-1.0	-0.3	5.0	x	x
ClC1(Cl)CC1CSc1nc2ccccc2[nH]1 (centres undefined)	-0.9	-0.9	2.6	0.0	3.2	12.3*	x	x
O=C(CNC1CCCCC1)Nc1ccc([N+](=O)[O-])cc1C(=O)Nc1ccccc1F	-1.7	-0.2	-0.8	1.0	47.5*	2.2	x	x
Cc1cc(C(=O)NNC(=O)c2ccc(Cl)cc2)no1	-1.3	0.2	-0.5	1.7	-0.7	-0.8	x	x
O=C(Nc1cccc(Cl)c1Cl)c1ccccc1OCC(=O)N1CCOCC1	0.4	3.5	1.1	0.3	82.3*	5.1	89.4*	49.3*
